This is part of a sample that, as a whole, favours compounds with a hit. Of some 79,000 tested, about 15% had one in any assay. Values without a mark were called inactive. The source made the active and inactive calls. Rule as the data show it: active = growth inhibition above about 70%; inactive = the rest.

Here are results for eight compounds from PubChem BioAssay (NCI).

A short description of the experiment: NCI Yeast Anticancer Drug Screen. Data for the rad14 strain (AID 159).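 Also: 0% = growth of vehicle-treated control cultures.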 Particulars: S. cerevisiae rad14 strain growth inhibition, hits give high values. The method, then:
Growth inhibition of yeast strains with defined genetic alterations is measured as a screen for potential anti-cancer activity. Selected strains with alterations in DNA damage repair or cell cycle control were exposed to compounds and growth inhibition was measured relative to vehicle treated controls. The strain used in this assay is rad14

`C[N+](C)([O-])CCCNc1c2ccccc2nc2cccc([N+](=O)[O-])c12`: the growth inhibition is 41% (at 1.2 µM); 90% (active) (at 3.7 µM); 94% (active) (at 11.0 µM); 96% (active) (at 33.0 µM); 96% (active) (at 100.0 µM).

`CN(C)CCNc1ccc2ncn3c4ccc(O)cc4c(=O)c1c23`: the growth inhibition was -35% (at 1.2 µM); -35% (at 3.7 µM); -31% (at 11.0 µM); -30% (at 33.0 µM); -23% (at 100.0 µM).

As for `Cn1c(-c2ccc(/C=N\N3CCN(/N=C/c4ccc(-c5c[n+]6ccsc6n5C)cc4)CC3)cc2)c[n+]2ccsc12`, the growth inhibition is, setting by setting: (at 1.2 µM) 16%; (at 3.7 µM) 10%; (at 11.0 µM) 9%; (at 33.0 µM) 14%; (at 100.0 µM) 59%.

For the compound `CC1=CC(=C(c2ccc(N)c(C)c2)c2ccc(N)c(C)c2)C=CC1=N`, the growth inhibition runs as follows: (at 1.2 µM) 0%; (at 3.7 µM) 2%; (at 11.0 µM) -2%; (at 33.0 µM) 19%; (at 100.0 µM) 97% (active).

On to `COC(=O)C(Cl)(Cl)N=Nc1c(Cl)cc(Cl)c(C)c1Cl`, for which the growth inhibition is, setting by setting: (at 1.2 µM) -51%; (at 3.7 µM) 59%; (at 11.0 µM) 80% (active); (at 33.0 µM) 99% (active); (at 100.0 µM) 98% (active).

As for `CCCNCC(=O)O[C@]1(CC)C(=O)OCc2c1cc1n(c2=O)Cc2cc3ccccc3nc2-1`, the growth inhibition runs as follows: (at 1.2 µM) 3%; (at 3.7 µM) 0%; (at 11.0 µM) 16%; (at 33.0 µM) 66%; (at 100.0 µM) 87% (active).

Consider `COC(=O)C(=O)CC(=O)c1cccc(OC)c1`, for which the growth inhibition reads like this: (at 1.2 µM) -8%; (at 3.7 µM) 7%; (at 11.0 µM) 33%; (at 33.0 µM) 67%; (at 100.0 µM) 94% (active).

With `CC(=O)Oc1ccc2c(c1)Cc1cc(N3C(=O)C=CC3=O)ccc1-2`, the growth inhibition by setting is: (at 1.2 µM) 10%; (at 3.7 µM) 25%; (at 11.0 µM) 61%; (at 33.0 µM) 98% (active); (at 100.0 µM) 97% (active).
